Test [1] can be described thus: Cytotoxicity counterscreen for inhibitors of SARS-CoV-2 cell entry (AID 1645845). Further: nearly all actives have a fitted effect of over 50% in size. In short, it runs like this:
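Counterscreen run in the same HEK293-ACE2 line as the pseudotyped-particle entry assay, without particles. Viability after 48 h at 37 C was read as ATP luminescence, scaled between cell-containing and cell-free wells.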

Test [2] in a line: Primary qHTS to identify inhibitors of SARS-CoV-2 cell entry (AID 1645846). Further: nearly all actives have a fitted effect of over 45% in size. The following applies: activity change, negative = inhibition: at 57.1 µM (top of the series) unless noted. In short, it runs like this:
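Data are normalized to wells receiving SARS-CoV-2-S pseudoparticles and those given bald particles. Entry signal was luciferase luminescence in stable hACE2 Expi293F cells, 48 hr post-infection, after 1 hr compound pretreatment.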

Structures are written as SMILES. Several values for one entry are separate records, joined by “and”; a condition that tells them apart may be missing. Identical values can stand only once. Results filed as inconclusive are left out. Entries that show only a call come without a potency. Activity calls are given as the source filed them. The call rests on the fitted dose curve.
Potency means the concentration at half of the fitted maximal effect.

For the compound `CCC(=O)O[C@]1(C(=O)COC)[C@@H](C)C[C@H]2[C@@H]3CCC4=CC(=O)C=C[C@]4(C)C3(F)[C@@H](O)C[C@@]21C` (stereo partly drawn), the Potency result in test [1] and in test [2] was “inactive” in each case.

As for `C[C@H](CCC(=O)O)[C@H]1CC[C@H]2[C@@H]3C(=O)C[C@@H]4CC(=O)CC[C@]4(C)[C@H]3CC(=O)[C@]12C`, the Potency result in test [1] and in test [2] was “inactive” throughout.

`CC(C)(C)C(=O)OCOC(=O)[C@@H]1N2C(=O)[C@@H](NC(=O)[C@H](N)c3ccccc3)[C@H]2SC1(C)C`: the Potency result in test [1] is “inactive”. Also, the activity change, negative = inhibition in test [2] is -12.4%.

Consider `C=CC[N+]1([C@H]2C[C@H]3[C@@H]4CC[C@H]5C[C@H](OC(C)=O)[C@@H](N6CCCCC6)C[C@]5(C)[C@H]4CC[C@]3(C)[C@H]2OC(=O)CC)CCCCC1`, for which the Potency result in test [1] and in test [2] was “inactive” each time.

In the case of `CCCCN(CCN(CCCC)C(=O)N1CCOCC1)C(=O)N1CCOCC1`, the Potency entry in test [1] and in test [2] was “inactive” throughout.

On to `COc1ccc2cc1Oc1ccc(cc1)C[C@H]1c3c(cc4c(c3Oc3cc5c(cc3OC)CCN(C)[C@@H]5C2)OCO4)CCN1C`, for which the Potency in test [1] was 14.1 µM (active); in test [2], 7.94 µM (active).

In the case of `C[C@@H]1C[C@H]2[C@@H]3CCC4=CC(=O)C=C[C@]4(C)[C@@]3(F)[C@@H](O)C[C@]2(C)[C@@]1(O)C(=O)COC(=O)c1ccncc1`, the Potency result in test [1] and in test [2] was “inactive” in each case.

For the compound `Cc1ccc(=O)n(-c2ccccc2)c1`, the Potency result in test [1] and in test [2] was “inactive” in each case.

As to `CC(COc1ccccc1)NC(C)C(O)c1ccc(O)cc1` (stereo not drawn), the Potency entry in test [1] and in test [2] was “inactive” in each case.

Consider `CCOC(=O)c1ccc(C#Cc2ccc3c(c2)C(C)(C)CCS3)nc1`, for which the Potency entry in test [1] and in test [2] was “inactive” each time.

Turning to `CCCCOc1ccc(CC(=O)NO)cc1`, in test [1], the Potency result is “inactive”. In test [2], the activity change, negative = inhibition is -20.4% and -25.7%.

Take `Cc1ccc(O)cc1`: the Potency entry in test [1] was “inactive”. In addition, the activity change, negative = inhibition in test [2] is -24.6%.

As for `CC(C)[C@@H]1CC[C@@H](C)CC1=O`, the Potency entry in test [1] and in test [2] was “inactive” in each case.

In the case of `O=C(CCCCCCCCC#CI)Oc1ccccc1`, the Potency result in test [1] was “inactive”. In test [2], the activity change, negative = inhibition came out at 1.58%.

As to `CN(C)C(=O)Oc1cccc([N+](C)(C)C)c1`, in test [1], the Potency entry is “inactive”. The activity change, negative = inhibition in test [2] is -1.02%.

Regarding `C#C[C@]1(OC(C)=O)CC[C@H]2[C@@H]3CCC4=C/C(=N/O)CC[C@@H]4[C@H]3CC[C@@]21CC`, the Potency result in test [1] is “inactive”. For the same compound, the activity change, negative = inhibition in test [2] is -15.4%.

As to `CCN1CCN(c2cc(-c3ccc(F)cc3)c3c(n2)CCCCCC3)CC1`, the Potency entry in test [1] and in test [2] was “inactive” in each case.

Turning to `O=c1ccc2ccccc2o1`, the Potency result in test [1] and in test [2] was “inactive” throughout.

Take `CC1(C)O[C@@H]2C[C@H]3[C@@H]4C[C@H](F)C5=CC(=O)CC[C@]5(C)[C@H]4[C@@H](O)C[C@]3(C)[C@]2(C(=O)CO)O1`: the Potency result in test [1] and in test [2] was “inactive” each time.

With `CCN(CC)C(=O)c1cccc(C)c1`, the Potency result in test [1] and in test [2] was “inactive” throughout.

For the compound `CC(C(=O)O)c1ccc(CC2CCCC2=O)cc1` (stereo not drawn), the Potency entry in test [1] and in test [2] was “inactive” each time.

On to `CC(C)c1cc2c(cc1S(=O)(=O)O)[C@@]1(C)CCC[C@@](C)(C(=O)O)[C@@H]1CC2`, for which, in test [1], the Potency result was “inactive”. Moreover, the activity change, negative = inhibition in test [2] was -22.9%.

For the compound `Brc1c(NC2=NCCN2)ccc2nccnc12`, the Potency result in test [1] and in test [2] was “inactive” each time.

Take `NC(=O)CCCCC1CCSS1` (stereo not drawn): the Potency entry in test [1] and in test [2] was “inactive” throughout.

For the compound `O=Cc1ccccc1C=O`, in test [1], the Potency result is “inactive”. Also, the activity change, negative = inhibition in test [2] is -7.57%.

For `COC(=O)C1=C(C)NC(C)=C(C(=O)OC)C1c1ccccc1[N+](=O)[O-]`, the Potency entry in test [1] was “inactive”. The activity change, negative = inhibition in test [2] is -30.6%.

On to `CC1(C)O[C@@H]2C[C@H]3[C@@H]4CCC5=CC(=O)CC[C@]5(C)[C@@]4(F)[C@@H](O)C[C@]3(C)[C@]2(C(=O)CCl)O1`, for which the Potency entry in test [1] and in test [2] was “inactive” in each case.

Regarding `COc1ccc2c(c1)C(=O)N(CCc1ccc(S(=O)(=O)NC(=O)NC3CCCCC3)cc1)C(=O)C2(C)C`, the Potency result in test [1] and in test [2] was “inactive” in each case.

For `CC(C)(Oc1ccc(CCNC(=O)c2ccc(Cl)cc2)cc1)C(=O)O`, the Potency entry in test [1] and in test [2] was “inactive” each time.

Regarding `CCCCNc1ccc(C(=O)OCCN(C)C)cc1`, the Potency entry in test [1] and in test [2] was “inactive” throughout.

Consider `Cc1ccc(Nc2c(F)cccc2Cl)c(CC(=O)O)c1`, for which the Potency entry in test [1] and in test [2] was “inactive” each time.

Take `CCOCC(O)COc1ccc(NC(=O)CC[S+](C)C)cc1` (stereo not drawn): the Potency entry in test [1] is “inactive”. In test [2], the Potency entry was “inactive” and the activity change, negative = inhibition was -2.31%.

`O=c1oc2c(O)c(O)cc3c(=O)oc4c(O)c(O)cc1c4c23`: in test [1], the Potency result is “inactive”. Moreover, in test [2], the Potency result was “inactive” and the activity change, negative = inhibition is -5.97% [at 27.1 µM].

As to `N=C(N)c1ccc2cc(OC(=O)c3ccc(N=C(N)N)cc3)ccc2c1`, the Potency result in test [1] was “inactive”. In test [2], the Potency result was “inactive” and the activity change, negative = inhibition is -3.1%.

On to `COc1ccc(CN(CCN(C)C)c2ncccn2)cc1`, for which the Potency entry in test [1] was “inactive”. Moreover, the activity change, negative = inhibition in test [2] is -19.5%.

With `O=C(O)c1cccc(-c2noc(-c3ccccc3F)n2)c1`, the Potency in test [1] was 6.31 µM (active). Besides, in test [2], the Potency result is “inactive” and the activity change, negative = inhibition is -78%.

As for `C[C@@H](C1=C(CCN(C)C)Cc2ccccc21)c1ccccn1`, the Potency result in test [1] is “inactive”. Besides, the activity change, negative = inhibition in test [2] was -25.9%.

Take `CC(C)OC(=O)C(C(=O)OC(C)C)=C1SC=CS1`: the Potency entry in test [1] and in test [2] was “inactive” in each case. Moreover, the activity change, negative = inhibition in test [2] is -9.44%.

In the case of `O=C(OCc1ccccc1)c1ccc(O)cc1`, the Potency result in test [1] and in test [2] was “inactive” each time.

`C[C@]12CC[C@@H]3c4ccc(O)cc4CC[C@H]3[C@@H]1CCC2=O`: the Potency entry in test [1] and in test [2] was “inactive” in each case.

With `CCOC(=O)[C@H](CCc1ccccc1)N[C@H]1CS[C@H](c2cccs2)CN(CC(=O)O)C1=O`, the Potency result in test [1] is “inactive”. In test [2], the Potency result was “inactive” and the activity change, negative = inhibition was -4.69%.

Regarding `CC/C(=C(/CC)c1ccc(O)cc1)c1ccc(O)cc1`, in test [1], the Potency entry is “inactive”. Moreover, the Potency in test [2] was 17.8 µM (active).

As for `c1ccc([C@H]2CN3CCSC3=N2)cc1`, in test [1], the Potency entry is “inactive”. Moreover, in test [2], the Potency result was “inactive” and the activity change, negative = inhibition is -16.1%.
